# Assay results: the supplement of paper PMC11417369
# ± gives the standard deviation of the averaged measurements. The full ranking holds about 25,000 sequences; the median of “ln(normalized median fluorescence intensity)” is about 10, and the highest 2% start at about 12. For the sample, the highest values were picked, then their nearest neighbours and some sequences at random.
# Test system: PfAP2-G AP2 domain (GST-tagged)
# Assay: gcPBM binding intensity (ln(normalized median fluorescence intensity)); higher = stronger DNA binding
# How it was run: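 An Agilent 4 × 180k array carrying primer-extended double-stranded 36-bp intergenic genomic probes and negative controls received GST-tagged P. falciparum DNA-binding domains expressed in E. coli, about 25 μg on average, for 1 h. The binding buffer contained 1× PBS, 1% milk, 0.2 mg/ml BSA, 0.5% salmon testes DNA and 0.03% Triton X-100. Binding intensity is the top Masliner-normalised natural-log median intensity across replicate spots of either probe orientation, read after Alexa488 anti-GST antibody staining and a 488 nm scan.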
row,Sequence,gcPBM binding intensity (ln)
1,TATATTTGTGCGTGTACACATTTGAAAAAATATATA [CACACA_site5079],11.6 ± 0.88
2,CATAAATACTATATATGTACGTAATTTTTAAAACAT [XGTACX_site7710],11.6 ± 0.83
3,GTGTAGTAAAATCGATGTACGTACAAATCAATTATT [XGTACX_site7662],11.8 ± 0.83
4,TTTTTAATCCTTTGCGCATGTAAAATTATATATTTT [TGCATGCA_site306],10.1 ± 0.11
5,TAAGCCAAGGGATAAATAAAATAACAAAATGAAATC [GTGCAC_negctrl_site601],9.66 ± 0.36
6,AATTAACCGTGACACACACACATATAAATATAAATA [CACACA_site7790],10.3 ± 0.47
7,TGATGCAAGATATATACACACATATAAATATAAATA [CACACA_site7429],9.8 ± 0.042
8,ATGTATGAAAAAATGTGTACATAATTTTTTTTTTTT [XGTACX_site5444],11.7 ± 1
9,TTTTCTCTAAAAAGGTGTACAACTAATAATGCACTG [XGTACX_site6074],11.7 ± 0.83
10,AATGGTTCAACGTAGTGTACGTAATAAATAATAAAT [XGTACX_site8668],11.8 ± 0.95
11,TGAATATAACAAATATGTACTTAAAATTGTTATATT [XGTACX_site5679],11.1 ± 0.76
12,AAAAAAGGTAAAAAAAGTACAAAAAAAAAATTAAAA [XGTACX_site6993],11.3 ± 0.88
13,ATATAAGAACAAAATTGTACATAAATATTTATATAA [XGTACX_site7404],10.8 ± 0.54
14,GTAATAATTTTTTGTAGTACACAAAAATTCATATTT [XGTACX_site2699],11.7 ± 1.1
15,TAATTTACACCTACGTGTACACACAAAAATATGTTT [XGTACX_site1868],11.6 ± 0.95
16,CCTAAAAAAAAGAAATGATATACATATGTATATATA [GTGCAC_negctrl_site100],9.685 ± 0.064
17,TATTTGTTTTTATATAGTACATAAATATATATATAT [XGTACX_site7834],10.9 ± 0.61
18,CCACATATACAAAACACACACACAACGTTTTAATAA [CACACA_site1978],10.1 ± 0.16
19,TTTCTCCCATTTTTTAGTACACAAAATATATATGTA [XGTACX_site7218],11.7 ± 1.1
20,ACTTTCAAGGATGTACGTACATATGTATTTTATAAC [XGTACX_site6714],11.7 ± 0.91
21,TTTTTAAAACATCACTGTACCCGTTATGGTGAACAT [XGTACX_site3483],11.7 ± 1.2
22,TATAACATTATTTTGTGTACACATTCGGTTATATTA [XGTACX_site6310],12 ± 1.1
23,TATTAAAAATGTTAAGTGCAAAAATAAAAATTGTGG [GTGCAC_site9854],10.2 ± 0.17

row,Sequence,gcPBM binding intensity (ln)
1,AATAAAAAAAATTTCTGTACATATATTTATTATATA [XGTACX_site1883],11.1 ± 0.74
2,TATATTTTTTTTGTGCGTACATACCATTTTAATAAT [XGTACX_site2751],11.7 ± 0.8
3,TATATTTATAACAACACACACAGATCATAAAACTGC [CACACA_site7086],10.2 ± 0.12
4,TGTGTATAAAAAAAGTGTACACAAAGTAAGACTTTA [XGTACX_site3759],11.7 ± 0.86
5,AAAAAAAAAAGACACACACACACACGGAGATATATA [CACACA_site6216],10.1 ± 0.22
6,AAGATATGTACTAATACACACACATATATATATATA [CACACA_site8249],11.2 ± 0.79
7,ATAATATATTTTTGTAGTACACTTCTGGTAATATCG [XGTACX_site2402],11.7 ± 1
8,AATAATATTTAATACGCACACAATAATAATATAAAA [CACACA_site1763],10.4 ± 0.32
9,AATATAAATAAAAAATTGATTTCTTTAAAAAGGTAT [CACACA_negctrl_site1038],9.67 ± 0.18
10,ACATATTTTATTTTTTGTACACATATATTATTTTTT [XGTACX_site6528],11.3 ± 0.66
11,TATAAATAGAGGAAGCGTACATATATATATATATAT [XGTACX_site4993],11.3 ± 1
12,TAAAAAAACATATATTGTACGGAGATAATAATTTTT [XGTACX_site2946],10.6 ± 0.31
13,TTCTATATTATATATGCATGTGTTATTCTTATTTTC [TGCATGCA_site92],9.87 ± 0.057
14,ACGTAATAAAATAGTTGTACAACTTTTTATAATATA [XGTACX_site4393],11.8 ± 1.1
15,TTACATGTAAAAGGTACACACATTAGATATACAAAT [CACACA_site6651],11.3 ± 0.84
16,AAGAAAAAAGGGGACAAGGCATATCTATATATACAT [TGCATGCA_negctrl_site172],10.7 ± 0.52
17,TTATATTTAGTATATGCACACTTTATGTTTGTTATT [CACACA_site5163],9.955 ± 0.035
18,TATATACACATATATAAACACACAAAAAAAAAAAAA [CACACA_site8626],9.89 ± 0.48
19,TTATTTAAATAATATGTACACACATTTAAAAAATTA [CACACA_site8912],11.6 ± 0.95
20,TAGTATAATATGAACACACACACACGCACAAAAAAA [CACACA_site7035],10.4 ± 0.2
21,TTTTGTAATTTTGTATGTACACATTAAAGTAATATG [XGTACX_site2401],11.5 ± 0.91
22,AGAGTATATATATATGCATGCATATCTCATATTTAT [TGCATGCA_site509],9.71 ± 0.13
23,ATATAAACACTGAATGCATGCACATATATATATATA [TGCATGCA_site940],10.2 ± 0.26

row,Sequence,gcPBM binding intensity (ln)
1,ATTTTTTTATTTTTGTGTACTTATAAGAATATTAAT [XGTACX_site4850],11.7 ± 1.1
2,TAAAATTTTTGTTTTTGTACGAAACATCAATTTTAC [XGTACX_site4963],10.7 ± 0.34
3,TAAGTCGCCAAAAGGTGTACACATAATGCATTATCA [XGTACX_site8852],11.8 ± 0.79
4,TTTTTTTTTTTGTTCACACATATACTTTTATTTTGG [CACACA_site4250],10.2 ± 0.23
5,AAAAATTTATTTAAAAGTACATAAAATAAAGGTGGA [XGTACX_site7591],11.4 ± 0.69
6,ATGGTATCTTTTAGAAGTACATCATGATAATAATTT [XGTACX_site5544],11.7 ± 0.91
7,GCAGGCTAAAAAATTACACACGAAAAAAATGAATTT [CACACA_site3417],9.86
8,TTTTATGGAAAGTGTTGTACATATTTTTGTATATGT [XGTACX_site7356],11.4 ± 0.76
9,ATATTTATACATAAATGTACTTTTATATATTTAATA [XGTACX_site3020],11.1 ± 0.8
10,TAAACATTCTTATATAGTACCCATATTAAAATATAC [XGTACX_site8014],10.8 ± 0.58
11,TATACATATAAATTGTGTACACATATATATATATTT [XGTACX_site7875],11.6 ± 0.92
12,ATATATATATATATATGTACGTACTCAGTTATGCCT [XGTACX_site453],11.7 ± 1.2
13,TTATTTATTTAGTAGTGTACTTTTTATATTTATAAT [XGTACX_site5978],11.6 ± 0.99
14,CATACATACATACATACATGCATACATACATACATA [TGCATGCA_site218],10.5 ± 0.47
15,TTTATGTAATATACATGTACAGAATATAAAATATAT [XGTACX_site6906],11 ± 0.54
16,TTTGTTCATATGAAATGTACAAAAAAAAAAAAAAAA [XGTACX_site8849],10.8 ± 0.77
17,AAGAAAAATTTAAACTGTACTTGTTTTCCAATGAAC [XGTACX_site4443],11.4 ± 1
18,ATATACATATAGGATGCACACATAATTCAAATACAA [CACACA_site8120],10.1 ± 0.22
19,TATACACATATATAAAGTACATATATGTGTAAAAAA [XGTACX_site8582],11 ± 0.64
20,TCCCACTGTTATATTGAAAAAAAAAAAAAAAAAAAA [TGCATGCA_negctrl_site288],9.82 ± 0.5
21,AAAAAAAATGAAAGGTGTACACATACAAACATAGAA [XGTACX_site3517],11.7 ± 0.88
22,AAAATAATATATGTATGTACACAATTATTTATAAGT [XGTACX_site7267],11.5 ± 0.89
23,ATCTGACAAAAGTGTACACATATATATATATATATA [CACACA_site4814],11.7 ± 1.2

row,Sequence,gcPBM binding intensity (ln)
1,CCAGTGTGCACCTTGCGTACATATTAAATTAATTAA [XGTACX_site3729],11.5 ± 0.96
2,TTAAGTAGTACATACACACACATATACAAAAAGAAA [CACACA_site3972],11.7 ± 1.2
3,GCATGGAACCATATATGTACATATATAAATAAATAA [XGTACX_site4996],11.2 ± 0.63
4,AATTTTTTTTTTAGACGTACAAGAAAAAACAAAAAA [XGTACX_site4990],11.7 ± 0.75
5,TATATAATGGTAAAAACACACAAATATGAAGATGTT [CACACA_site722],9.87 ± 0.16
6,ATAATTATCATAGGATGTACATATTTATTTTGTATA [XGTACX_site7797],11.2 ± 0.67
7,AGAAAAAAAAAAAAATGTACAGACTTTTTCTTATAA [XGTACX_site6481],11 ± 0.55
8,TATATTGCAAAAAGTACACACATAAATAAATACATA [CACACA_site6589],11.6 ± 1.1
9,ATATATACATATGGGTGTACATATGCACATATATAT [XGTACX_site8437],11.3 ± 0.71
10,TGTGTTAATATATGAAGTACACAATACACACTAATT [XGTACX_site5469],11.4 ± 0.73
11,TTTACATTTTAGGAAGTGCATATAATAAATACTATC,10.1 ± 0.2
12,ATCTAATAAAAATACACACACATATGATTTGTGAAT [CACACA_site1867],10.1 ± 0.28
13,AATAACAATTATAAAAGTACAGATTTTTATTTCTAA [XGTACX_site5746],11.1 ± 0.79
14,TCTTTGTACTTTCACATGTACACCCAAATGGAAATT [CACACA_negctrl_site1442],11.8 ± 0.87
15,ACATTTTTGGTTTTAGTGCAATATGAATTATTTTAT,10.12 ± 0.078
16,AAGATAAAATGATGCACACAAAAGGGTGTAATATAT [CACACA_site1706],10.13 ± 0.049
17,ATAAATACATATAAAAGTACACACACACACATATAT [XGTACX_site1744],11.5 ± 0.93
18,ATTTTTGTAATTATTTGTACACATTTATTTATGTGT [XGTACX_site1864],11.5 ± 0.73
19,GATAATGAATGATGCACACTAAAAATATTCTACAAC [CACACA_site3622],10.185 ± 0.007
20,TCTTCATTTTTATGTGCATGTAAAATTTTTTTTTTT [TGCATGCA_site963],10.2 ± 0.19
